Sampled rows, rich in hits. Any-hit rate of the full collection: about 9.4%.
HPGD inh: HPGD (human) dehydrogenase inhibition; purified HPGD, NADH fluorescence kinetic, PGE2 substrate; hit rate 4.3% among 150,000; Potency, µM, for inactives: at the top dose activity change, negative = inhibition, most hits filed as inhibitors; active = well fitted inhibition curve with a large enough effect, not every such curve was filed as active; inconclusive = small, poorly fitted or top-dose-only effect, or another doubt; inactive = no such curve, though single readings can be large or run the other way; note: potency is the fitted concentration of half-maximal effect; % is set by controls: 0 for no effect and ±100 for the full control effect
Target sequence (P15428 whole entry, looked up): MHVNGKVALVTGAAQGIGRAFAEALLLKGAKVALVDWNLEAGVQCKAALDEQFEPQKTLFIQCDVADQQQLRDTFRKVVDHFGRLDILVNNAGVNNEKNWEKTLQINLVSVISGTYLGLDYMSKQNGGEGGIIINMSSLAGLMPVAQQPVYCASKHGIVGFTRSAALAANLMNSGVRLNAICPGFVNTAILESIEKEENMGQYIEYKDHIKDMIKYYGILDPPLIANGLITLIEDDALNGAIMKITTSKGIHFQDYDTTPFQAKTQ
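20 nM HPGD preincubated 15 min at room temperature with compound in 50 mM Tris-HCl pH 8, 0.01% Tween 20. Started with 1 mM NAD+ and 30 uM prostaglandin E2; NADH fluorescence (360/450 nm) read 5 times over 30-s intervals, last minus first.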
HTT aggregate: inhibitors of mutant huntingtin aggregate formation in PC12 cells; hit rate 1.1% among 220,000; PC12 HttQ103-GFP aggregates, Acumen cytometry, 40 h; Potency, µM (doses to about 46.1 µM), without a hit: at the highest dose activity change, negative = inhibition, hits mostly inhibitors; note: potency is the fitted concentration of half-maximal effect; % is set by controls: 0 for no effect and ±100 for the full control effect; nearly all actives have a fitted effect of over 60% in size
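Ecdysone-promoter PC12 model expressing HTT exon 1 Q103 fused to GFP, induced by tebufenozide at 100 nM final. Compounds titrated; aggregates sized 1–25 µm scored on a 488 nm laser cytometer.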
HTT ATP protect: cytoprotection in Huntington HTT-Q103 PC12 cell model; PC12 HTT-Q103 induced, cytoprotection, ATP luminescence, 40 h; Potency, µM (doses to about 56.4 µM), inactives show cytoprotection (ATP increase), hits mostly activators; hit rate 0.14% among 230,000; note: potency is the fitted concentration of half-maximal effect; % of control where 0% means no effect; nearly all actives have a fitted effect of over 45% in size
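Stable PC12 Q103-GFP cells in serum-supplemented, phenol red-free DMEM; induction by tebufenozide at 100 nM final; compound dose series; cell viability quantified luminescently from ATP.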
IMPase Li cell: membrane-permeable IMPase blocker, potentiated with lithium. CHO-M1 cells, IP1 TR-FRET (IP-One), carbachol + lithium. Potency, µM (series often up to 59.4 µM), for the others: at the top dose activity, negative = IMPase inhibition, most hits filed as inhibitors. hit rate 0.35% among 210,000. AID 1457;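 note: IP1 builds up when IMPase is blocked and the TR-FRET signal falls; potency is the fitted concentration of half-maximal effect; plate controls were basal vehicle for no effect and high inhibitor control for full effect; nearly all actives have a fitted effect of over 50% in size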
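Readout is a homogeneous TR-FRET IP1 immunoassay (Ex 320, Em 665 and 620), where raised cytosolic IP1 lowers signal. Cells were CHO-M1 treated 30 min at 37C with test compounds plus a little lithium; AC50 values came from Hill-equation fitting.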
IMPase inh: cell-permeable inhibitors of inositol monophosphatase (IMPase). P97697. CHO-M1 cells, IP1 accumulation, HTRF TR-FRET ratio. inhibition (IP1 accumulation), % at 46.1 µM. 120,000 tested, under 10 active. AID 901; active = well fitted curve in the direction sought with a large enough effect in the signal ratio, not every such curve was filed as active; inconclusive = small, poorly fitted or top-dose-only effect, or a change in a side signal; inactive = no such curve, though single readings can be large or run the other way; the % refers to the signal ratio;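 note: cells stimulated with carbachol in lithium chloride buffer; plate controls were DMSO basal wells for no effect and reference inhibitor wells for full effect; higher means more IMPase inhibition seen as more IP1 and lower FRET ratio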
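Seeded CHO-M1 cells were dosed with compound at up to 46 uM, stimulated with carbachol for 30 min, then lysed in IP-One detection reagents. Higher IP1 lowers the TR-FRET signal.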
ALDH1A1 inh: inhibitors of human aldehyde dehydrogenase 1A1; P00352; Purified ALDH1A1, NADH fluorescence, propionaldehyde substrate; Potency, µM (highest dose often 75.3 µM), without a hit: top-dose activity, negative = inhibition, usual class: inhibitors; hit rate 7.3% among 220,000; active = well fitted inhibition curve with a large enough effect, not every such curve was filed as active; inconclusive = small, poorly fitted or top-dose-only effect, or another doubt; inactive = no such curve, though single readings can be large or run the other way;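 note: potency is the fitted concentration of half-maximal effect; plate controls were no enzyme wells and a reference inhibitor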
Target sequence (P00352 whole entry, looked up): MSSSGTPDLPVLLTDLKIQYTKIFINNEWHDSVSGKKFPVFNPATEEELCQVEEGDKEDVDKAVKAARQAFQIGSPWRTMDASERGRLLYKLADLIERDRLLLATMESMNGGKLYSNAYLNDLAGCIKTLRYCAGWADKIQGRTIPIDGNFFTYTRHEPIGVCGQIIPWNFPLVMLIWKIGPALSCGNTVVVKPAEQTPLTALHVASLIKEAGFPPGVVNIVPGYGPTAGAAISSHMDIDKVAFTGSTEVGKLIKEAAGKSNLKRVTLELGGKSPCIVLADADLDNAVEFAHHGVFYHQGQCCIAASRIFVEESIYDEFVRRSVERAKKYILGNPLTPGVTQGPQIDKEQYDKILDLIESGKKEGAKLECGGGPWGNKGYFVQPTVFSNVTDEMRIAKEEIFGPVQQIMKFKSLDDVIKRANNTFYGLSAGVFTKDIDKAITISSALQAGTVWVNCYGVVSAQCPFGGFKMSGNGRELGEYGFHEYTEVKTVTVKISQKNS
The depositor's hits bear a star; ? = inconclusive; . = no result given; [ ] = remark or other dose. Unless noted, calls come from the whole dose curve; as a rule, active = well fitted curve in the direction sought with a large enough effect; inconclusive = small, poorly fitted or top-dose-only effect, or another doubt; inactive = no such curve, though single readings can be large; an effect the other way counts as inactive or inconclusive.

SMILES	HPGD inh	HTT aggregate	HTT ATP protect	IMPase Li cell	IMPase inh	ALDH1A1 inh
O=C(N/N=C/c1c(Cl)cccc1Cl)c1n[nH]c2c1CCCC2	4µM*	13%	-24%[10 µM]	9%	.	-3%
CCCCCCCCOc1ccccc1C(=O)Nc1ccc(C(=O)OCC[N+](C)(CC)CC)cc1	.	-36%	-68%	.	.	.
CCCCCCC(=O)N1CCC(c2nc3c(nnn3Cc3ccccc3Cl)c(=O)[nH]2)CC1	20µM*	?	21%[10 µM]	43%[38.3 µM]	6	?
CC(C)(C)c1ccc(C(=O)NCC(=O)OCC(=O)Nc2ccccc2[N+](=O)[O-])cc1	-11%	11%	.	2%	.	6.3µM*
Cc1ccc2nc(N3C(=O)C(O)=C(C(=O)c4cc5ccccc5o4)C3c3cccs3)sc2c1 (centres undefined)	-28%	-4%	-5%	-25%[38.3 µM]	?	20µM*
CC(=O)N1CC[C@@H]2CC(=O)CC[C@@H]21	-3%	.	.	4%	.	3%[120 µM]
C=CCc1c(C)nc(SC)nc1Nc1ccc(C(C)=O)cc1	-30%	?	-16%	5%[38.3 µM]	0	8.9µM*
O=C(COc1cccc2ccccc12)N/N=C/c1ccc(Sc2nc3ccccc3s2)o1	28µM*	7%	-2%	21%[38.3 µM]	2	?
O=C(Nc1ccc(CN2CCCCC2)cc1)c1ccc2c(c1)OCO2	28µM*	-13%	-10%	37%[38.3 µM]	9	-1%
COc1ccc(S(=O)(=O)N(Cc2ccccc2)Cc2nc3ccccc3c(=O)[nH]2)cc1	-4%	-14%	-26%	-3%[38.3 µM]	0	6.3µM*
Cn1c(=O)[nH]c(=O)c2c1nc(N1CCCC1)n2CCCSc1nc2ccccc2o1	28µM*	-5%	-8%	7%[38.3 µM]	4	-3%
CO[C@H]1COC(=O)[C@H](C)NC(=O)C/C=C\[C@@H](C)[C@@H](NS(=O)(=O)c2ccc(C)cc2)COC(=O)[C@H](OCc2ccccc2)/C=C\[C@@H]1C	.	.	-46%[10 µM]	.	.	0%[13.5 µM]
CN1CCN(c2ncc3nc(-c4ccccc4)c(=O)n(CCc4ccccc4)c3n2)CC1	.	.	-3%	20%	.	?
O=C(CCc1ccccc1)NNC(=O)c1ccco1	28µM*	-8%	3%	-6%[38.3 µM]	8	8%
CCOC(=O)Cc1c(C)nc2c(C#N)c[nH]n2c1=O	-18%	15%	-9%	-4%[38.3 µM]	-4	-11%
Cc1noc(C)c1-c1cncnc1Nc1ccccc1	.	.	8%	0%	.	?
N#Cc1cc2sc3nnc(-c4ccncc4)n3c2cc1C#N	-11%	.	13µM*	24%[38.3 µM]	3	2%
CN1CC[C@@]2(CCN3CCc4c(oc5ccccc45)[C@@H]3C2)N(C)C1=O	.	.	-2%[1.9 µM]	.	-2	.
CCc1nc(N2CCN(C(=O)c3ccccc3)CC2)c(C#N)c2c1COC(C)(C)C2	.	-28%	5%	.	6	?
Cc1ccc(N(CC(=O)N/N=C/c2cc(C)n(-c3ccccc3C)c2C)S(C)(=O)=O)cc1	-15%	16%	-29%[10 µM]	8%	7	25µM*
CC[N+]1(CC)CC2=Cc3c(ccc4ccccc34)C(C)C2C1 (centres undefined)	.	7%[9.22 µM]	-7%[10 µM]	.	.	.
CC(=O)N1CCC2(CC1)CCN(c1ccccn1)CC2	?	.	-6%	2%	.	?
COC(=O)c1ccc(-c2ccc(C(=O)N3CCCN(C)CC3)cc2)cc1	1.3µM*	-16%	0%	-7%[38.3 µM]	4	14%
COc1ccccc1OCCNC(=O)c1cccs1	16µM*	1%	-2%	9%[38.3 µM]	0	14%
Cc1ccccc1C(=O)NC(=S)NCC(=O)c1ccccc1	?	8%	7%	0%[38.3 µM]	-1	-7%
SMILES	HPGD inh	HTT aggregate	HTT ATP protect	IMPase Li cell	IMPase inh	ALDH1A1 inh
COc1ccc(CNC(=O)CCc2nc(-c3ccccc3F)no2)c(OC)c1	-10%	-11%	15%[10 µM]	8%[38.3 µM]	6	10µM*
Cc1ccc2oc(-c3ccc(C)c(NC(=O)Cc4cccs4)c3)nc2c1	?	5%	-24%	13µM*	2	?
COCCNCC(=O)NC12CC3CC(CC(C3)C1)C2	-7%	7%	-29%[0.074 µM]	-2%[38.3 µM]	0	-1%
C[C@@H]1C=CCC(=O)OC[C@H](C)C(=O)OC[C@H]2O[C@H]1C=C[C@@H]2O	.	.	?	.	.	1%[13.5 µM]
Cc1ccc(N(C(=O)CCC(=O)Nc2cc(C)on2)C(C(=O)NC2CCCC2)c2ccccc2)cc1 (centres undefined)	.	-3%[9.22 µM]	7%[10 µM]	6%	.	20%
Cc1ccc(S(=O)(=O)CC2CSc3nc(N)cc(=O)n32)cc1 (centres undefined)	-15%	7%	3%[0.074 µM]	-13%[38.3 µM]	-6	3%
Fc1ccc(NC(=S)Nc2cccc3cnccc23)cc1	.	?	-25%[10 µM]	32%	.	7.9µM*
COc1cccc(C(=O)Nc2cccc(NC(=O)c3ccc(Cl)cc3Cl)c2)c1	.	.	.	.	-11	.
O=[N+]([O-])c1cc(C(F)(F)F)ccc1N1CCC(O)CC1	.	-6%[9.22 µM]	19%[10 µM]	-3%	.	11µM*
C=CCOn1c(C)c(C(C)=O)c2c3nonc3ccc21	?	11µM*	8%[1.9 µM]	9%	-2	?
CC1CCCCN1C(=O)CSc1nc(C2CC2)nc2c1cnn2-c1ccccc1 (centres undefined)	?	?	23%[10 µM]	27%[38.3 µM]	2	11µM*
COc1ccc(C(=O)N2CCC3(CC2)CN(C(=O)NC(C)C)C3)cc1	-2%	.	?	-3%	.	7%
CCN1C(=O)S/C(=C\c2ccc(N3CCOCC3)cc2C)C1=O	.	26%	1%	.	6	-15%
CS(=O)(=O)N1CCC2(CC1)CN(C(=O)Nc1cccc(F)c1)C2	2%	.	-33%	1%	.	7%
Cc1ccc(C(=O)N2CCC(Cc3ccccc3)CC2)cc1[N+](=O)[O-]	.	?	-4%	14%	.	14µM*
CC(C)CCCC(C)NC(C)C (centres undefined)	.	1%	-2%	.	.	.
CN(C)c1cc[n+](CC(=O)N2c3ccccc3Sc3ccccc32)cc1	.	-14%[9.22 µM]	-10%[10 µM]	27%	.	8%
Cc1ccc(-c2nc3cnccn3c2Nc2ccc3c(c2)OCCO3)o1	-23%	7%	10%[1.9 µM]	43%[38.3 µM]	15	13µM*
CCOC(=O)c1c(O)[nH]c(=O)c(CC)c1C	-4%	.	-15%[10 µM]	-4%	.	0%[13.5 µM]
Clc1ccc(/C=C/c2nc(Cl)c(-c3ccc(Cl)cc3)c(Cl)n2)cc1	.	6%[9.22 µM]	12%[10 µM]	.	.	.
Cc1ccc(S(=O)(=O)NCCNC(=O)N2CCOCC2)cc1	-8%	-7%[9.22 µM]	-22%[10 µM]	-7%[38.3 µM]	2	-1%
CCc1cc(-c2n[nH]c(=S)n2Cc2ccccc2)cs1	14µM*	4%	-16%	33%[38.3 µM]	8	5.6µM*
CCCSC1=N/C(=C\C=C\c2ccco2)C(=O)S1	-28%	19%	-1%	-18%[38.3 µM]	-2	28µM*
CCNc1ccc(Br)cc(C(=O)/C=C/c2c(Cl)cccc2Cl)c1=O	8.9µM*	?	-4%[10 µM]	17%	2	7.9µM*
COc1ccc2nc(SCc3nc(N)nc(Nc4ccccc4)n3)[nH]c2c1	-19%	1%	-21%	18%[38.3 µM]	23	7.9µM*
